The panel holds about 79,000 compounds, 15% with a hit somewhere; the sample as a whole holds those more often. A number with no mark means an inactive call. Activity calls are given as the source filed them. Rule as the data show it: active = growth inhibition above about 70%; inactive = the rest.

The nature of assay [1]: NCI Yeast Anticancer Drug Screen. Data for the rad50 strain (AID 155).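 Also: 0% = growth of vehicle-only cultures of the same strain.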 The note with it: S. cerevisiae rad50 strain growth inhibition, active compounds read high. Summed up:
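DNA repair mutant yeast, compound exposure, growth read-out; inhibition is taken relative to vehicle.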

Assay [2] in a line: NCI Yeast Anticancer Drug Screen. Data for the mec2-1 strain (AID 157). The note with it: S. cerevisiae mec2-1 strain, active compounds read high. The procedure, abridged:
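Compounds were applied to mec2-1 yeast cells. Their growth was then compared with that of vehicle-treated cultures to give growth inhibition.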

A short description of assay [3]: NCI Yeast Anticancer Drug Screen. Data for the sgs1 mgt1 strain (AID 161).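 Also: 0% = growth of cultures given vehicle only.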 The note with it: S. cerevisiae sgs1 mgt1 strain, active compounds read high. The procedure, abridged: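 Percent growth inhibition was derived by comparing compound-exposed mutant yeast with vehicle-exposed cultures. The strain carries alterations in DNA damage repair.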
Assay [4] is described as follows: NCI Yeast Anticancer Drug Screen. Data for the cln2 rad14 strain (AID 165).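 Also: 0% = growth equal to vehicle treated cultures.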 The note with it: S. cerevisiae cln2 rad14 strain, active compounds read high. The procedure, abridged:
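Strain: cln2 rad14 yeast, altered in cell cycle control and DNA damage repair. Read-out: growth inhibition vs vehicle.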

Assay [5] in a line: NCI Yeast Anticancer Drug Screen. Data for the bub3 strain (AID 167). The note with it: S. cerevisiae bub3 mutant strain, active compounds read high. The procedure, abridged:
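In this screen, a yeast mutant lacking normal mitotic checkpoint function is challenged with compound. Relative growth versus vehicle gives the inhibition value.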

A short description of assay [6]: NCI Yeast Anticancer Drug Screen. Data for the mlh1 rad18 strain (AID 175). The note with it: S. cerevisiae mlh1 rad18 strain growth inhibition, active compounds read high. Summed up:
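A repair-deficient yeast strain is exposed to test compound, and growth is scored relative to vehicle-treated controls.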

Where [7] appears, read: at 5.0 µM (retest, dose inferred, filed as 0.5).
Setting [8] is: at 50.0 µM (retest, dose inferred, filed as 5.0).

Regarding `N#[N+]c1c([O-])ccc2nc3ccccc3nc12`, the growth inhibition is -101% in assay [1] (setting [7]); 12% in assay [1] (setting [8]); 68.4% in assay [1] (at 50.0 µM); -43% in assay [2] (setting [7]); -45% in assay [2] (setting [8]); 40.7% in assay [2] (at 50.0 µM). Besides, the growth inhibition in assay [3] (setting [7]) is -56%; in assay [3] (setting [8]), -30%; in assay [3] (at 50.0 µM), 10.2%; in assay [4] (setting [7]), -52%; in assay [4] (setting [8]), -65%; in assay [4] (at 50.0 µM), -1.5%. The growth inhibition was -59% in assay [5] (setting [7]); -69% in assay [5] (setting [8]); -14.9% in assay [5] (at 50.0 µM); -114% in assay [6] (setting [7]); -56% in assay [6] (setting [8]); 66.9% in assay [6] (at 50.0 µM).

Regarding `CCN(C(C)=O)c1ccc2c(c1)Cc1ccccc1-2`, the growth inhibition in assay [1] (setting [7]) was 3%; in assay [1] (setting [8]), 96% (active); in assay [1] (at 50.0 µM), 97.2% (active); in assay [2] (setting [7]), -3%; in assay [2] (setting [8]) it was 97% (active); in assay [2] (at 50.0 µM), 95.2% (active). In addition, the growth inhibition in assay [3] (setting [7]) is 5%; in assay [3] (setting [8]), 97% (active); in assay [3] (at 50.0 µM) it was 96.8% (active); in assay [4] (setting [7]) it was -2%; in assay [4] (setting [8]), 96% (active); in assay [4] (at 50.0 µM), 94.8% (active). The growth inhibition was 11% in assay [5] (setting [7]); 96% (active) in assay [5] (setting [8]); 97.4% (active) in assay [5] (at 50.0 µM); -10% in assay [6] (setting [7]); 97% (active) in assay [6] (setting [8]); 96.8% (active) in assay [6] (at 50.0 µM).

For `CCCCCCCCCc1c(O)c(O)c(CCCCCCCCC)c(CCCCCCCCC)c1CCCCCCCCC`, the growth inhibition in assay [1] (setting [7]) is 1%; in assay [1] (setting [8]) it was 27%; in assay [1] (at 50.0 µM) it was 54.9%; in assay [2] (setting [7]), -11%; in assay [2] (setting [8]) it was 30%; in assay [2] (at 50.0 µM) it was -5.95%. Further, the growth inhibition in assay [3] (setting [7]) was -10%; in assay [3] (setting [8]), 28%; in assay [3] (at 50.0 µM), 54.9%; in assay [4] (setting [7]), 33%; in assay [4] (setting [8]), 55%; in assay [4] (at 50.0 µM), 49.9%. In addition, the growth inhibition in assay [5] (setting [7]) was -6%; in assay [5] (setting [8]), 87% (active); in assay [5] (at 50.0 µM) it was 55.4%; in assay [6] (setting [7]) it was -6%; in assay [6] (setting [8]), 38%; in assay [6] (at 50.0 µM), 85.3% (active).

Take `CC(=O)OC1CCCc2c1nc1ccccc1[n+]2[O-]` (configuration not stated): the growth inhibition was 10% in assay [1] (setting [7]); -2% in assay [1] (setting [8]); 8.6% in assay [1] (at 50.0 µM); 10% in assay [2] (setting [7]); 0% in assay [2] (setting [8]); 4.55% in assay [2] (at 50.0 µM). The growth inhibition is 6% in assay [3] (setting [7]); 1% in assay [3] (setting [8]); 0.5% in assay [3] (at 50.0 µM); 3% in assay [4] (setting [7]); -3% in assay [4] (setting [8]); 28.6% in assay [4] (at 50.0 µM). In addition, the growth inhibition was 15% in assay [5] (setting [7]); 4% in assay [5] (setting [8]); -10.5% in assay [5] (at 50.0 µM); 11% in assay [6] (setting [7]); -5% in assay [6] (setting [8]); 5.7% in assay [6] (at 50.0 µM).

Regarding `COc1ccccc1NC(=S)N/N=C(/C)c1ccccn1`, the growth inhibition in assay [1] (setting [7]) is 22%; in assay [1] (setting [8]), 78% (active); in assay [1] (at 50.0 µM) it was -30.1%; in assay [2] (setting [7]), 22%; in assay [2] (setting [8]) it was 66%; in assay [2] (at 50.0 µM) it was -8.7%. Besides, the growth inhibition in assay [3] (setting [7]) is 34%; in assay [3] (setting [8]) it was 61%; in assay [3] (at 50.0 µM), 18.4%; in assay [4] (setting [7]), 32%; in assay [4] (setting [8]), 56%; in assay [4] (at 50.0 µM), -3.95%. In addition, the growth inhibition in assay [5] (setting [7]) was 54%; in assay [5] (setting [8]) it was 77% (active); in assay [5] (at 50.0 µM), 13.5%; in assay [6] (setting [7]), 13%; in assay [6] (setting [8]), 64%; in assay [6] (at 50.0 µM), -2.3%.

With `O=c1cc(CSc2ccc(Cl)cc2)occ1O`, the growth inhibition in assay [1] (setting [7]) was 3%; in assay [1] (setting [8]) it was 32%; in assay [1] (at 50.0 µM) it was 44.5%; in assay [2] (setting [7]) it was -2%; in assay [2] (setting [8]) it was 17%; in assay [2] (at 50.0 µM) it was 13.4%. For the same molecule, the growth inhibition in assay [3] (setting [7]) was 3%; in assay [3] (setting [8]), 72% (active); in assay [3] (at 50.0 µM) it was 87.2% (active); in assay [4] (setting [7]) it was 7%; in assay [4] (setting [8]), 18%; in assay [4] (at 50.0 µM), 13.2%. In addition, the growth inhibition in assay [5] (setting [7]) was -3%; in assay [5] (setting [8]), 4%; in assay [5] (at 50.0 µM) it was 11.9%; in assay [6] (setting [7]), 2%; in assay [6] (setting [8]), 51%; in assay [6] (at 50.0 µM) it was 55%.

Turning to `Cc1c(Cl)cccc1NC(=O)/C(Cl)=C(\Cl)C(=O)O`, the growth inhibition in assay [1] (setting [7]) was -1%; in assay [1] (setting [8]) it was 33%; in assay [1] (at 50.0 µM), 99.5% (active); in assay [2] (setting [7]), -1%; in assay [2] (setting [8]) it was 41%; in assay [2] (at 50.0 µM), 99.8% (active). Besides, the growth inhibition in assay [3] (setting [7]) was 1%; in assay [3] (setting [8]), 74% (active); in assay [3] (at 50.0 µM), 99.7% (active); in assay [4] (setting [7]), 1%; in assay [4] (setting [8]), 3%; in assay [4] (at 50.0 µM) it was 99.3% (active). Besides, the growth inhibition in assay [5] (setting [7]) was -3%; in assay [5] (setting [8]), 18%; in assay [5] (at 50.0 µM) it was 99.7% (active); in assay [6] (setting [7]) it was -6%; in assay [6] (setting [8]) it was 39%; in assay [6] (at 50.0 µM), 99.5% (active).

Regarding `COc1ccc(/C=C2\SC(=S)N(/C=C(/C#N)C(=O)c3ccc4ccccc4c3)C2=O)cc1OC`, the growth inhibition in assay [1] (setting [7]) was -11%; in assay [1] (setting [8]) it was 98% (active); in assay [1] (at 50.0 µM), 97.4% (active); in assay [2] (setting [7]), -18%; in assay [2] (setting [8]), 99% (active); in assay [2] (at 50.0 µM), 98.5% (active). In addition, the growth inhibition is 1% in assay [3] (setting [7]); 98% (active) in assay [3] (setting [8]); 97.2% (active) in assay [3] (at 50.0 µM); -13% in assay [4] (setting [7]); 97% (active) in assay [4] (setting [8]); 95.3% (active) in assay [4] (at 50.0 µM). The growth inhibition in assay [5] (setting [7]) was -22%; in assay [5] (setting [8]), 98% (active); in assay [5] (at 50.0 µM), 98.6% (active); in assay [6] (setting [7]), 5%; in assay [6] (setting [8]) it was 99% (active); in assay [6] (at 50.0 µM), 98.3% (active).

`CC1=CC(C)(C)Nc2cc(N)ccc21`: the growth inhibition in assay [1] (setting [7]) was -166%; in assay [1] (setting [8]), -193%; in assay [1] (at 50.0 µM) it was 50.5%; in assay [2] (setting [7]), -49%; in assay [2] (setting [8]) it was -65%; in assay [2] (at 50.0 µM), 20.6%. The growth inhibition was -64% in assay [3] (setting [7]); -72% in assay [3] (setting [8]); 43.8% in assay [3] (at 50.0 µM); -54% in assay [4] (setting [7]); -82% in assay [4] (setting [8]); -35.5% in assay [4] (at 50.0 µM). The growth inhibition in assay [5] (setting [7]) is -74%; in assay [5] (setting [8]), -85%; in assay [5] (at 50.0 µM) it was 39.3%; in assay [6] (setting [7]), -148%; in assay [6] (setting [8]) it was -136%; in assay [6] (at 50.0 µM) it was 54.5%.

The record behind these values is PubChem BioAssay (NCI).
